Assay results reported in PubChem BioAssay AID1159580 (chemical genetic matrix, 2015).
Values joined by “and” are separate entries in the source; they are usually repeats but may differ in a detail not shown here. Equal entries are not always repeated. The whole screen tested about 5,500 compounds, of which about 2,000 (36%) were called active. Not shown: some 18% with an inconclusive outcome. Cut-off read from the data, not from the text of the source: active = normalized growth mostly below about 0.91 (no sharp cut-off); inconclusive = no clear call, values can overlap the other calls; inactive = mostly above about 0.92. Some of the results follow.

Test: chemical genetic growth profiling, strain panel (AID 1159580);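 note: tested at 20 µM; growth read once vehicle control cultures reached saturation at 30 °C; 1 = growth at the plate median or of vehicle wells; lower values mean less growth of the strain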
Settings: S. cerevisiae deletion strains, growth OD

Measured: normalized growth

CC(=O)O[C@@H]1CC[C@@]2(C)C(CC[C@]3(C)C2CC=C2C4CC(C)(C)CC[C@]4(C(=O)O)CC[C@]23C)C1(C)C (stereo partly drawn)
inactive: locus YAL021C, strain ccr4, active compounds read low 0.949 | locus YAL026C, strain drs2, active compounds read low 0.957 | locus YAL030W, strain snc1, active compounds read low 0.98 | locus YBL061C, strain skt5, active compounds read low 0.955 | locus YBR009C, strain hhf1, active compounds read low 1.01 | locus YBR021W, strain FUR4, active compounds read low 1 | locus YBR023C, strain chs3, active compounds read low 0.918 | locus YBR171W, strain sec66, active compounds read low 1 | locus YBR229C, strain ROT2, active compounds read low 0.992 | locus YBR231C, strain swc5, active compounds read low 0.913 | locus YBR279W, strain paf1, active compounds read low 0.982 | locus YCL011C, strain gbp2, active compounds read low 0.965 | locus YCL016C, strain dcc1, active compounds read low 0.96 | locus YCL029C, strain bik1, active compounds read low 0.996 | locus YCL061C, strain MRC1, active compounds read low 1 | locus YCL069W, strain vba3, active compounds read low 1.01 | locus YCR088W, strain abp1, active compounds read low 1.01 | locus YDL005C, strain med2, active compounds read low 0.99 | locus YDL035C, strain GPR1, active compounds read low 1.05 | locus YDL040C, strain nat1, active compounds read low 1 | locus YDL074C, strain BRE1, active compounds read low 1.07 | locus YDL101C, strain DUN1, active compounds read low 0.975 | locus YDL134C, strain PPH21, active compounds read low 0.974 | locus YDL185W, strain tfp1, active compounds read low 0.976 | locus YDL192W, strain arf1, active compounds read low 1.01 | locus YDR001C, strain nth1, active compounds read low 1.01 | locus YDR101C, strain arx1, active compounds read low 1.02 | locus YDR137W, strain rgp1, active compounds read low 1.02 | locus YDR159W, strain sac3, active compounds read low 1.03 | locus YDR162C, strain NBP2, active compounds read low 1.03 | locus YDR195W, strain ref2 1.04 | locus YDR297W, strain sur2, active compounds read low 0.939 | locus YDR318W, strain mcm21, active compounds read low 1.01 | locus YDR334W, strain swr1, active compounds read low 0.985 | locus YDR335W, strain msn5, active compounds read low 0.957 | locus YDR388W, active compounds read low 0.983 | locus YDR392W, strain spt3, active compounds read low 0.95 | locus YDR502C, strain sam2, active compounds read low 0.978 | locus YEL003W, strain gim4, active compounds read low 0.976 | locus YEL037C, strain rad23, active compounds read low 0.99 | locus YEL061C, strain CIN8 (second series), active compounds read low 1.01 | locus YEL061C, strain CIN8, active compounds read low 1 | locus YER015W, strain faa2, active compounds read low 0.936 | locus YER016W, strain bim1, active compounds read low 0.965 | locus YER110C, active compounds read low 0.976 | locus YER111C, strain swi4, active compounds read low 0.96 | locus YER155C, strain BEM2 (second series), active compounds read low 0.964 | locus YER155C, strain BEM2, active compounds read low 0.985 | locus YER167W, strain BCK2, active compounds read low 1.01 | locus YFR010W, strain ubp6, active compounds read low 0.949 | locus YGL078C, strain dbp3, active compounds read low 0.977 | locus YGL086W, strain mad1, active compounds read low 1.04 | locus YGL167C, strain pmr1, active compounds read low 0.986 | locus YGL227W, strain vid30, active compounds read low 1.01 | locus YGL240W, strain doc1, active compounds read low 1.08 | locus YGL248W, strain PDE1, active compounds read low 0.998 | locus YGL253W, strain hxk2, active compounds read low 0.984 | locus YGR135W, strain pre9, active compounds read low 0.954 | locus YGR229C, strain SMI1, active compounds read low 0.988 | locus YGR252W, strain gcn5, active compounds read low 0.982 | locus YHR013C, strain ard1, active compounds read low 0.933 | locus YHR030C, strain SLT2, active compounds read low 0.983 | locus YHR079C, strain IRE1 (second series), active compounds read low 0.983 | locus YHR079C, strain IRE1, active compounds read low 0.974 | locus YHR094C, strain hxt1, active compounds read low 0.987 | locus YHR129C, strain ARP1, active compounds read low 0.995 | locus YHR142W, strain chs7, active compounds read low 0.958 | locus YHR200W, strain rpn10, active compounds read low 0.987 | locus YIL066C, strain RNR3, active compounds read low 1.03 | locus YIL073C, strain SPO22, active compounds read low 1.01 | locus YIL125W, strain kgd1, active compounds read low 0.999 | locus YIR030C, strain dcg1, active compounds read low 0.985 | locus YJL092W, strain hpr5, active compounds read low 1.01 | locus YJL095W, strain BCK1 (second series), active compounds read low 0.966 | locus YJL095W, strain BCK1, active compounds read low 1.01 and 0.986 | locus YJL115W, strain asf1, active compounds read low 1.01 | locus YJL129C, strain trk1, active compounds read low 1.02 | locus YJL134W, strain LCB3, active compounds read low 0.996 | locus YJL154C, strain vps35, active compounds read low 1.03 | locus YJL164C, strain tpk1, active compounds read low 0.927 | locus YJL166W, strain qcr8, active compounds read low 0.953 | locus YJL168C, strain set2, active compounds read low 0.987 | locus YJL187C, strain SWE1 (second series), active compounds read low 0.976 | locus YJR043C, strain POL32, active compounds read low 1.06 | locus YJR066W, strain TOR1, active compounds read low 0.882 | locus YKL009W, strain mrt4, active compounds read low 1.03 | locus YKL068W, active compounds read low 1.02 | locus YKL085W, strain MDH1 (second series), active compounds read low 1.04 | locus YKL085W, strain MDH1, active compounds read low 1.04 | locus YKL160W, strain elf1, active compounds read low 0.954 | locus YKL190W, strain CNB1, active compounds read low 1.03 | locus YKR001C, strain vps1, active compounds read low 1 | locus YKR026C, strain gcn3, active compounds read low 1.01 | locus YKR091W, strain srl3, active compounds read low 1 | locus YLL001W, strain dnm1, active compounds read low 1.01 | locus YLL026W, active compounds read low 1 | locus YLL041C, strain sdh2, active compounds read low 0.996 | locus YLR027C, strain aat2, active compounds read low 0.981 | locus YLR039C, strain RIC1, active compounds read low 1.1 | locus YLR058C, strain SHM2, active compounds read low 0.989 | locus YLR102C, strain apc9, active compounds read low 0.981 | locus YLR113W, strain HOG1, active compounds read low 0.975 | locus YLR221C, strain rsa3, active compounds read low 0.954 | locus YLR258W, strain gsy2, active compounds read low 0.98 | locus YLR262C, strain YPT6 (second series), active compounds read low 0.886 | locus YLR262C, strain YPT6, active compounds read low 1.14 | locus YLR268W, strain sec22, active compounds read low 1.01 | locus YLR320W, strain mms22, active compounds read low 0.968 | locus YLR330W, strain CHS5, active compounds read low 1 | locus YLR342W, strain FKS1 (second series), active compounds read low 1.05 | locus YLR342W, strain FKS1, active compounds read low 0.919 | locus YLR357W, strain rsc2, active compounds read low 0.893 | locus YLR370C, strain arc18, active compounds read low 0.957 | locus YLR371W, strain rom2, active compounds read low 0.991 | locus YLR384C, strain iki3, active compounds read low 0.981 | locus YLR418C, strain cdc73, active compounds read low 0.984 | locus YML016C, strain PPZ1, active compounds read low 0.99 | locus YML032C, strain rad52, active compounds read low 1.01 | locus YML120C, strain ndi1, active compounds read low 0.999 | locus YML124C, strain tub3, active compounds read low 0.99 | locus YMR078C, strain ctf18, active compounds read low 0.977 | locus YMR125W, strain sto1, active compounds read low 1.01 | locus YMR129W, active compounds read low 1.01 | locus YMR205C, strain PFK2, active compounds read low 0.991 | locus YMR223W, strain ubp8, active compounds read low 0.985 | locus YMR231W, strain pep5, active compounds read low 0.99 | locus YMR263W, strain SAP30, active compounds read low 0.985 | locus YMR307W, strain GAS1, active compounds read low 0.985 | locus YNL067W, strain RPL9B, active compounds read low 0.973 | locus YNL071W, strain lat1, active compounds read low 1.02 | locus YNL153C, strain GIM3, active compounds read low 0.988 | locus YNL183C, strain NPR1, active compounds read low 0.914 | locus YNL233W, strain BNI4, active compounds read low 0.991 | locus YNL248C, strain rpa49, active compounds read low 1.03 | locus YNL250W, strain rad50, active compounds read low 0.959 | locus YNL271C, strain bni1, active compounds read low 0.981 | locus YNL298W, strain CLA4, active compounds read low 0.995 | locus YNL307C, strain MCK1, active compounds read low 0.985 | locus YNL322C, strain KRE1 (second series), active compounds read low 0.988 | locus YNR049C, strain mso1, active compounds read low 1.01 | locus YNR052C, strain pop2, active compounds read low 0.985 | locus YOL012C, strain htz1 0.851 | locus YOL147C, strain pex11, active compounds read low 1.01 | locus YOR001W, strain rrp6, active compounds read low 1.02 | locus YOR061W, strain CKA2, active compounds read low 1.04 | locus YOR069W, strain VPS5, active compounds read low 0.989 | locus YOR070C, strain gyp1, active compounds read low 0.986 | locus YOR080W, strain dia2, active compounds read low 1 | locus YOR083W, strain WHI5, active compounds read low 0.968 | locus YOR136W, strain idh2, active compounds read low 0.979 | locus YOR144C, strain elg1, active compounds read low 0.981 | locus YOR184W, strain ser1, active compounds read low 1.05 | locus YOR231W, strain MKK1, active compounds read low 0.966 | locus YOR265W, strain rbl2, active compounds read low 0.984 | locus YOR270C, strain vph1, active compounds read low 0.946 | locus YOR290C, strain snf2, active compounds read low 0.983 | locus YOR316C, strain cot1, active compounds read low 0.98 | locus YPL078C, strain atp4, active compounds read low 0.992 | locus YPL106C, strain sse1, active compounds read low 0.923 | locus YPL240C, strain hsp82, active compounds read low 0.985 | locus YPL256C, strain CLN2, active compounds read low 0.982 | locus YPR119W, strain clb2, active compounds read low 0.981 | locus YPR141C, strain kar3, active compounds read low 0.982 | locus YPR163C, strain tif3, active compounds read low 0.991 | locus YPR167C, strain met16, active compounds read low 0.987 | strain wtn01, active compounds read low 1.03
active: locus YDR069C, strain doa4, active compounds read low 0.84 | locus YGL173C, strain kem1, active compounds read low 0.902 | locus YHR027C, strain rpn1, active compounds read low 0.913 | locus YMR058W, strain fet3, active compounds read low 0.655 | locus YNL209W, strain ssb2, active compounds read low 0.793 | locus YOR106W, strain vam3, active compounds read low 0.852 | locus YPL051W, strain arl3, active compounds read low 0.833
